Measurements: PubChem BioAssay AID686971 (National Center for Advancing Translational Sciences (NCATS), 2013)
About 7,500 (2.1%) of roughly 360,000 compounds were called active. Inconclusive results (about 8%) are left out. Calls follow the shape of the dose curve; as a rule, active = well fitted cell-killing curve with a large enough effect; inconclusive = small, poorly fitted or top-dose-only effect, or effect the other way, or another doubt; inactive = no such curve, though single readings can be large or run the other way. The sample as a whole holds a higher share of actives than the screen did.

Test: qHTS for induction of synthetic lethality in tumor cells producing 2HG: qHTS for the HT-1080-IDH1KD cell line;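 as to activity, negative = toxicity: 0% = DMSO wells and -100% = cell-free medium wells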
Details: HT-1080 IDH1 knockdown viability, ATP luminescence, 48 h; series mostly up to 46.1 µM; activity, negative = toxicity: at the top concentration
Outline: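 Using the IDH1-knockdown HT-1080 line run in the same batch and compound series as the NT line, viability after 48 h at 37 °C was determined by CellTiter-Glo luminescence and expressed as % activity.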
Potency is read from the fitted curve at half-maximal effect.

| Compound | activity, negative = toxicity | Potency |
| --- | --- | --- |
| CCC(C)CN1C(=O)CN(S(C)(=O)=O)CC1(C)C(=O)Nc1ccc2c(c1)OCCO2 (centres undefined) | 21.2% (inactive) |  |
| Cc1cn([C@H]2C[C@H](O)[C@@H](/C=C/C(=O)NCCCc3ccccc3)O2)c(=O)[nH]c1=O | -2.08% (inactive) |  |
| CCCS(=O)(=O)NC(=O)C1(C)CCN(C(=O)c2sccc2C)C1 (centres undefined) | 6.6% (inactive) |  |
| CC(=O)Nc1cc(-c2cccc(CO)c2)cn2c(-c3cccc(C(F)(F)F)c3)cnc12 | 5.47% (inactive) |  |
| Cc1ccc2nc(-c3ccccn3)cc(C(=O)Nc3ccc4c(c3)OCO4)c2c1 | 21.7% (inactive) |  |
| C[C@@H]1CN([C@H](C)CO)C(=O)CCCn2nncc2CO[C@@H]1CN(C)S(=O)(=O)c1cccc(C#N)c1 | -7.06% (inactive) |  |
| COc1ccc(C(C#N)=C2C=CC(=NO)c3ccccc32)cc1 |  | 0.517 µM (active) |
| Cc1ccc(CCNC(=O)CN2C(=O)CSc3ccc(S(=O)(=O)N4CCOCC4)cc32)cc1 | 0.335% (inactive) |  |
| Cc1cccc(C)c1NC(=O)C(c1cccc2ccccc12)n1c(=O)c(-c2ccco2)nc2ccccc21 (centres undefined) | -25.8% (inactive) |  |
| CN1CCn2cnc(C(=O)NCC(=O)OC(C)(C)C)c2C1=O | 7.32% (inactive) |  |
| COc1ccc(CNC(=O)C2CC(c3ccc(C(F)(F)F)cc3)=NO2)cc1 (centres undefined) | -25.8% (inactive) |  |
| CCCCCn1nnnc1-c1nc2cc3ccccc3cc2[nH]c1=O |  | 7.31 µM (active) |
| CCC(CO)Oc1cc(NCc2ccccc2)c2ncn(C3CCCC3)c2c1 (centres undefined) | -20.2% (inactive) |  |
| CCOc1ccc(NC(=O)c2nc(SCC)ncc2Cl)cc1 | -1.23% (inactive) |  |
| O[C@H]1CN(Cc2cccs2)[C@@H](c2ccc(Cl)cc2)C[C@@H]1n1cc(C2CC2)nn1 | 4.5% (inactive) |  |
| CN(Cc1ccc(C(F)(F)F)cc1)C(=O)[C@H]1O[C@@H](n2cnc3c(N)ncnc32)[C@H](O)[C@@H]1O | 9.93% (inactive) |  |
| CCOc1cc(/C=N/n2cnnc2)c(Br)cc1O | -5.67% (inactive) |  |
| COc1ccccc1N1CCN(C(=O)c2ccc(Cl)c(S(=O)(=O)N3CCCC3)c2)CC1 | -0.548% (inactive) |  |
| CN(c1ccccc1)S(=O)(=O)c1ccc(Cl)c(C(=O)OCC(=O)NCc2ccco2)c1 | 2.81% (inactive) |  |
| CC(=O)Nc1ccc(CNc2nc(NCCN(C)C)nc3cc(-c4ccccc4)sc23)cc1 |  | 20.6 µM (active) |
| Cc1c(CCO)c(=O)[nH]n1C(=O)c1c(F)cccc1F |  | 6.31 µM (active) |
| CCC(C)CN1C(=O)CSCC1(C)C(=O)NCc1ccccc1 (centres undefined) | 24.8% (inactive) |  |
| Cc1sc2ncnc(SCC(=O)NC3CCS(=O)(=O)C3)c2c1C (centres undefined) | -2.68% (inactive) |  |
| COc1ccccc1-c1cc2nc(NCc3cccc(Cl)c3)ccn2n1 | -18.2% (inactive) |  |

| Compound | activity, negative = toxicity | Potency |
| --- | --- | --- |
| COc1ccc(-c2nn(-c3ccccc3)cc2/C=C\C(=O)N2CCOCC2)cc1[N+](=O)[O-] | 2.09% (inactive) |  |
| COc1ccc(NC(=O)COC(=O)C2COc3ccccc3O2)cc1 (centres undefined) | 4.67% (inactive) |  |
| COc1ccc(S(=O)(=O)N(C)C)cc1NC(=O)COC(=O)c1n[nH]c2ccccc12 | 0.573% (inactive) |  |
| Cc1ccc(NC(=S)N(CCCN2CCC(C)CC2)Cc2ccco2)cc1 | -5.45% (inactive) |  |
| Cc1ccc2[nH]c(C(=O)O)c(NC(=O)c3ccccc3[N+](=O)[O-])c2c1 | 9.67% (inactive) |  |
| Cc1ccccc1NC(=O)CSc1nc2ccc(Nc3nc(N4CCOCC4)nc(N4CCOCC4)n3)cc2s1 | -4.33% (inactive) |  |
| Cc1nc(C(F)(F)F)ccc1C(=O)N1CCC1(C)C(=O)NS(=O)(=O)c1ccccc1 (centres undefined) | 6.16% (inactive) |  |
| O=C(NCCC1=CCCCC1)C1CCN(Cc2cnn(-c3ccccc3)c2-n2cccc2)CC1 |  | 25.9 µM (active) |
| CC[C@@H]1Cc2cc(O)ccc2C2=C1c1ccc(O)cc1C[C@H]2CC |  | 14.6 µM (active) |
| Cc1ccc(CCC(=O)Nc2ncc(Cc3cc(Cl)ccc3Cl)s2)o1 |  | 1.16 µM (active) |
| Cn1ncc([N+](=O)[O-])c1C(=O)Nc1cc(Cl)ccc1Cl | -2.97% (inactive) |  |
| COC(=O)C1=C(Nc2ccc(OC)cc2)C=C(C)C(C(=O)OC)C1c1ccc(C)cc1 (centres undefined) | -3.99% (inactive) |  |
| CCOC(=O)C(C(=O)OCC)C(C#N)c1ccccc1 (centres undefined) | 1.46% (inactive) |  |
| NC(=O)N1CCCC1C(=O)Nc1ccc(Cl)c(Cl)c1 (centres undefined) | 5.56% (inactive) |  |
| O=C(CSc1ccccc1)Nc1nnc(/C=C/c2ccccc2)s1 |  | 18.4 µM (active) |
| C[C@@H]1CN([C@@H](C)CO)C(=O)CCCn2nncc2CO[C@H]1CN(C)C(=O)Nc1ccc(C(F)(F)F)cc1 | -7.94% (inactive) |  |
| O=C1CCCC2=C1C(c1ccccc1)n1c(s/c(=C/c3cccc(F)c3)c1=O)=N2 (centres undefined) | 20.1% (inactive) |  |
| Cc1ccc(S(=O)(=O)N2CCN(CC(=O)N/N=C/c3cc([N+](=O)[O-])ccc3Cl)CC2)cc1 | -9.62% (inactive) |  |
| CCc1ccccc1NC(=O)CSc1nnc([C@@H](NC(=O)OC(C)(C)C)C(C)CC)o1 (some centres undefined) | 6.33% (inactive) |  |
| COC(=O)C[C@H]1C=C[C@@H](NS(=O)(=O)c2ccc(C)cc2)[C@@H](CO)O1 | 15.1% (inactive) |  |
| CCOC(=O)C1=C(c2ccc(OC)cc2)C(=O)c2ccccc2C1=O |  | 7.31 µM (active) |
| CCOC(=O)C1(CCOc2ccccc2)CCN(Cc2cc(OC)c(O)cc2Cl)CC1 | -15.4% (inactive) |  |
| COc1cc(/C=N\NC(=O)C2C(=O)NCC2c2ccccc2)cc(OC)c1O (centres undefined) | 2.02% (inactive) |  |
| CC1(C(=O)NS(=O)(=O)c2cccc(F)c2)CCN1C(=O)Cc1cc(F)ccc1F (centres undefined) | 3.61% (inactive) |  |

| Compound | activity, negative = toxicity | Potency |
| --- | --- | --- |
| O=C(CSc1ccccc1)Nc1ccc(C(=O)Nc2cccc(O)c2)cc1 | -1.42% (inactive) |  |
| Cc1ccc(-c2ccc(CN3C(C)C(=O)N(Cc4cn(CCC5OCCCO5)nn4)CCS3(=O)=O)cc2)cc1 (centres undefined) | -11.1% (inactive) |  |
| COc1ccc2c(c1OC)C(=O)OC2Nc1nc(-c2ccccc2)cs1 (centres undefined) |  | 10.3 µM (active) |
| COc1ccc(C2=NN(c3nc4ccccc4s3)C(=O)C2)cc1 | -24.9% (inactive) |  |
| CC1=CC(C)(C)NC(=S)N1c1ccccc1 |  | 11.2 µM (active) |
| COc1ccc(C2Nc3ccc(NC(=O)COC(C)=O)cc3C(=O)N2Cc2ccccc2)cc1COc1ccc(NC(C)=O)cc1 (centres undefined) | -21.2% (inactive) |  |
| Oc1ccc(/C=N/Nc2nc(-c3ccccc3F)nc3ccccc23)c(O)c1 |  | 11.6 µM (active) |
| COc1ccc(C(=NN)c2ccc(OC)cc2)cc1 | 18.4% (inactive) |  |
| COc1cc2c(cc1OC)CN(C(=O)c1cc(=O)c3ccccc3o1)CC2 |  | 5.8 µM (active) |
| CCOC(=O)/C=C/C(=O)OCC(=O)NC(c1ccccc1)c1ccccc1 |  | 20.6 µM (active) |
| CCOC(=O)C1C(C)C(C(C)(C)C)N(S(=O)(=O)c2ccc(C)cc2)C1c1ccccc1 (centres undefined) | -24.4% (inactive) |  |
| CSc1ncnc2c1ncn2CCCNCC(C)c1ccccc1 (centres undefined) | 0.421% (inactive) |  |
| CC1=C/C(=N\OS(=O)(=O)c2ccccc2)C=CC1=O |  | 20 µM (active) |
| NC(=S)NN=Cc1ccc(OC(=O)COc2cc(Cl)c(Cl)cc2Cl)cn1 |  | 7.31 µM (active) |
| CCOC(=O)N1CCN(C(=O)c2ccc(S(=O)(=O)Nc3cccc(C(F)(F)F)c3)cc2)CC1 | -0.977% (inactive) |  |
| CCCCCn1nnnc1C1c2ccccc2C(=O)N1Cc1ccco1 (centres undefined) | 14.3% (inactive) |  |
| O=C(COC(=O)c1ccncc1)c1ccccc1 | 20.6% (inactive) |  |
| COc1ccc2sc(-c3ccc(N(C)C)cc3)c(-c3ccc4cc[nH]c4c3)c2c1 | -3.08% (inactive) |  |
| Cc1nc(/N=C(\N)NC(=O)NC2CCCCC2)nc2ccccc12 |  | 14.6 µM (active) |
| Cc1ccc(Cl)cc1NC(=S)N(CCN(C)C)Cc1cccs1 | -9.19% (inactive) |  |
| O=C(NCc1cccnc1)c1cc(C2CCCN(C(=O)CCCc3ccccc3)C2)on1 (centres undefined) | 14% (inactive) |  |
| Cc1ccc(S(=O)(=O)N2CCC(C(=O)NCCC3=CCCCC3)CC2)cc1C | 1.26% (inactive) |  |
| Nn1cnnc1N/N=C/c1cc([N+](=O)[O-])c(Cl)cc1Cl | 1.7% (inactive) |  |
| COC(=O)c1ccc2nc(-c3cccc(Br)c3)c(Cc3ccccc3C(F)(F)F)n2c1 | 7.64% (inactive) |  |

| Compound | activity, negative = toxicity | Potency |
| --- | --- | --- |
| OC[C@@H]1CN(Cc2cccs2)C[C@H](n2cnc3c(NC4CCCC4)ncnc32)O1 | -0.119% (inactive) |  |
| CSc1ncccc1C(=O)N1CCCC(Nc2ccc(F)c(F)c2)C1 (centres undefined) | -11% (inactive) |  |
| C=CCC[C@H](CCCCC)OC(=O)/C=C/[C@H](O)[C@@H](O)C[C@@H](O)CC=C | -19.9% (inactive) |  |
| COc1ccc(-c2csc(Nc3cccc(C)n3)n2)cc1OC | -8.86% (inactive) |  |
| CC1(C(=O)NS(=O)(=O)c2cccc(OC(F)F)c2)CCN1C(=O)C1CC1 (centres undefined) | 4.44% (inactive) |  |
| CC(NC(=O)c1ccccc1F)c1cccc2ccccc12 (centres undefined) | -0.529% (inactive) |  |
| Cc1cc(N)n2nc(-c3ccc(C(C)(C)C)cc3)cc2n1 |  | 20.6 µM (active) |
| CCOC(=O)[C@]12CCC=C1N(Cc1ccccc1)C(=O)[C@H](CC(=O)N1CCCC1)C2 | 2.61% (inactive) |  |
| CCn1c(SCc2ccccc2)nc2cc(OC)c(OC)cc2c1=O | -15.2% (inactive) |  |
| O=S1(=O)CC(N2CCN(Cc3ccccc3F)CC2)CN1Cc1cn(Cc2cccc(C(F)(F)F)c2)nn1 (centres undefined) | -12.9% (inactive) |  |
| O=[N+]([O-])c1ccccc1/C=C/CN1CCCC(CO)C1 (centres undefined) | -11.4% (inactive) |  |
| CNc1cc(-c2c(OC)cccc2OC)ncn1 | 13.7% (inactive) |  |
| O=C(NCc1cccnc1)c1cc(C2CCCN(C(=O)C3CCCCC3)C2)on1 (centres undefined) | 0.399% (inactive) |  |
| O=C(Nc1nnc(C2CC2)s1)c1ccccn1 |  | 5.01 µM (active) |
| CC(C)(C)c1ccc(S(=O)(=O)NC(=O)C2(C)CCN2C(=O)CC2CC2)cc1 (centres undefined) | 15.3% (inactive) |  |
| N#C/C=C(/c1ccc(F)cc1)N1CCOCC1 | 13% (inactive) |  |
| CCCNC(=O)C1CC(=O)N(c2ccc(OCc3ccccc3)cc2)C1 (centres undefined) | -6.41% (inactive) |  |
| N#Cc1c(NC(=O)CCCl)sc2c1CCCCC2 |  | 23.1 µM (active) |
| COc1ccc(-c2[nH]ncc2CN(C)Cc2c(C)n[nH]c2C)c(OC)c1 | -2.08% (inactive) |  |
| CCC(C(=O)OCC(=O)Nc1c(Cl)cc(Cl)cc1Cl)c1ccccc1 (centres undefined) | -0.177% (inactive) |  |
| COc1cc(OC)cc(C2=Cc3ccccc3C(CC(=O)c3ccco3)N2c2ccc(-c3cnc(OC)nc3)cc2)c1 (centres undefined) | -0.402% (inactive) |  |
| Nc1[nH]c(C(=O)c2ccccc2)c(-c2ccncc2)c1C(=O)NCc1cccc2ccccc12 | 4.84% (inactive) |  |
